This is an account of results in ChEMBL document CHEMBL3988442, “University of Dundee, Small-Polar-MMV Screening Library” (2021).

For some assays here: Results with a measured potency or affinity are listed apart.

What all share (parameters): scale not given: direction of the effect not stated beside the values
Assay [1] addresses Protein translocase subunit SecA (Escherichia coli (strain K12)) (UniProt P10408). As to the kind of experiment: Assay to Identify E. coli SecA ATPase Inhibitors. The note with it: 30 µM. It is filed as functional.
For assay [2], the target named is T1, Ubiquitin-activating enzyme e1, putative (Leishmania donovani (strain BPK282A1)) (UniProt E9BSI1).
T1 sequence (whole entry): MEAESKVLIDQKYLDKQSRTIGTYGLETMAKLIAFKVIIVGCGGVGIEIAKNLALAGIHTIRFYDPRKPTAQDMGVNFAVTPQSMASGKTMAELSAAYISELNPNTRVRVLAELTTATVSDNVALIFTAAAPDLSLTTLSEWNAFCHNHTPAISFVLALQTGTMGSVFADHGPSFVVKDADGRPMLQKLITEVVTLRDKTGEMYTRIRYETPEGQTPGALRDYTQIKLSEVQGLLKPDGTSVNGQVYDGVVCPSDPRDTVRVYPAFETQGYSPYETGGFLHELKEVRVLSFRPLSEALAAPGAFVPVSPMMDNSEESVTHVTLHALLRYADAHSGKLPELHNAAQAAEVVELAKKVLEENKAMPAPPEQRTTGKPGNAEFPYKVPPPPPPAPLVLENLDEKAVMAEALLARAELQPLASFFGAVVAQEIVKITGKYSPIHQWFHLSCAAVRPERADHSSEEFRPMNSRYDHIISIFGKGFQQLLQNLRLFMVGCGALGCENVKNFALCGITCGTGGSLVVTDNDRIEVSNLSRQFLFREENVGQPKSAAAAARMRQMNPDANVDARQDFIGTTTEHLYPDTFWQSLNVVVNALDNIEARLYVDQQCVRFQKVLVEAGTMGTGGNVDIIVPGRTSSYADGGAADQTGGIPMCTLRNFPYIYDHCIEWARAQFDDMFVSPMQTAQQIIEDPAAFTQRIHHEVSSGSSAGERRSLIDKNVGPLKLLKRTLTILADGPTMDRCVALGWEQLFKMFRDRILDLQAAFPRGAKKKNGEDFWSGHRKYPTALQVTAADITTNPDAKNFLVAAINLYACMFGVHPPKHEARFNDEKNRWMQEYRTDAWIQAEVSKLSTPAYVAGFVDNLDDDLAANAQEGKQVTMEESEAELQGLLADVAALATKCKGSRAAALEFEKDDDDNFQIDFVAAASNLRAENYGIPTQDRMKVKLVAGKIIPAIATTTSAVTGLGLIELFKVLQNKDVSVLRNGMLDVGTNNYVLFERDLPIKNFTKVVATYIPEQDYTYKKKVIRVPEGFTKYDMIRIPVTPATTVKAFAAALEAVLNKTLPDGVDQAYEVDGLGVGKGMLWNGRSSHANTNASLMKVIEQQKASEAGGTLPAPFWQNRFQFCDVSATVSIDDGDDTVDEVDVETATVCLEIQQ
Nature of the assay: Leishmania donovani Ubiquitin Activating Enzyme (LdE1). The format is functional. Particulars: 30 µM.

Assay [3] has as its target AMP-activated protein kinase, AMPK (Homo sapiens) (UniProt P54646+O43741+P54619+Q9UGJ0+Q9Y478+Q13131+Q9UGI9). Nature of the assay: AMP-dependent Kinase enzyme assay. An in vitro enzyme assay that detects ADP turnover that is directly proportional to AMPK activity. This uses naive AMPK that is activated during the assay with MK-8722. The note with it: 30 µM. The format is functional.

Assay [4] has as its target Sialic acid-binding Ig-like lectin 9 (Homo sapiens) (UniProt Q9Y336). As to the kind of experiment: Hs-Siglec9 ALPHAscreen SOP 20170721. The note with it: 10 µM.
The subject of a further assay is Trypanosoma cruzi. As to the kind of experiment: Trypanosoma cruzi phosphomannomutase and mannose-1-phosphate guanylyltransferase assay. The format is functional. The note with it: 10 µM.
Assay [5] has as its target T2, Arginase-2, mitochondrial (Homo sapiens) (UniProt P78540).
T2 sequence (whole entry): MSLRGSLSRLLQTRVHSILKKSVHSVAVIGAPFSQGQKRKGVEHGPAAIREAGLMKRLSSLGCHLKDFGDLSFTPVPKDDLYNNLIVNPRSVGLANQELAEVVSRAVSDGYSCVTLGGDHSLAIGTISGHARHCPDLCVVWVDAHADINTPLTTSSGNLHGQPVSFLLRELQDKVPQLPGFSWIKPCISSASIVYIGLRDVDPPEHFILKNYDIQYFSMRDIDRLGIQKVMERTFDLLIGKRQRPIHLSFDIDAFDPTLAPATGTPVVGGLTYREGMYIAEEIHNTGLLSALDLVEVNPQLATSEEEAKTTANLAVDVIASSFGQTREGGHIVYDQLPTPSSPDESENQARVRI
Nature of the assay: in vitro enzyme assay to detect the production of urea directly proportional to the activity of Arginase II. Further: in the data most compounds retested in dose-response had high values. The format is functional. Particulars: 33.3 µM.

For assay [6], the target named is T3, Proteasome subunit beta (Trypanosoma cruzi) (UniProt O96673).
T3 sequence (whole entry): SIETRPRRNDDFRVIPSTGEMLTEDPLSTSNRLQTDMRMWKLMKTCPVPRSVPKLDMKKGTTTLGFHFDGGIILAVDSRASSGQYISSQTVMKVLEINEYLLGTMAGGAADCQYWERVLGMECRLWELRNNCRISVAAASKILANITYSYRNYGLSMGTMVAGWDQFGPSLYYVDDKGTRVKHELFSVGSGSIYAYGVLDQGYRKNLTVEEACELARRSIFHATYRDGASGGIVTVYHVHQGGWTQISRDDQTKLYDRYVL
As to the kind of experiment: Trypanosoma cruzi proteasome chymotrypsin-like activity (TcProtChymo) assay. Further: in the data most compounds retested in dose-response had high values. The note with it: 9.37 µM. It is filed as functional.

For another assay, the species on record is Homo sapiens. Nature of the assay: To identify inhibition of the IFN signalling (Jak-Stat) pathway via expression of an eGFP reporter gene under the control of an IFN-stimulated response element (ISRE) containing MxA promoter. The note with it: 30 µM. It is filed as functional.
The target of assay [7] is T4, Tyrosyl-tRNA synthetase, putative (Trypanosoma cruzi (strain CL Brener)) (UniProt Q4DSP6).
T4 sequence (whole entry): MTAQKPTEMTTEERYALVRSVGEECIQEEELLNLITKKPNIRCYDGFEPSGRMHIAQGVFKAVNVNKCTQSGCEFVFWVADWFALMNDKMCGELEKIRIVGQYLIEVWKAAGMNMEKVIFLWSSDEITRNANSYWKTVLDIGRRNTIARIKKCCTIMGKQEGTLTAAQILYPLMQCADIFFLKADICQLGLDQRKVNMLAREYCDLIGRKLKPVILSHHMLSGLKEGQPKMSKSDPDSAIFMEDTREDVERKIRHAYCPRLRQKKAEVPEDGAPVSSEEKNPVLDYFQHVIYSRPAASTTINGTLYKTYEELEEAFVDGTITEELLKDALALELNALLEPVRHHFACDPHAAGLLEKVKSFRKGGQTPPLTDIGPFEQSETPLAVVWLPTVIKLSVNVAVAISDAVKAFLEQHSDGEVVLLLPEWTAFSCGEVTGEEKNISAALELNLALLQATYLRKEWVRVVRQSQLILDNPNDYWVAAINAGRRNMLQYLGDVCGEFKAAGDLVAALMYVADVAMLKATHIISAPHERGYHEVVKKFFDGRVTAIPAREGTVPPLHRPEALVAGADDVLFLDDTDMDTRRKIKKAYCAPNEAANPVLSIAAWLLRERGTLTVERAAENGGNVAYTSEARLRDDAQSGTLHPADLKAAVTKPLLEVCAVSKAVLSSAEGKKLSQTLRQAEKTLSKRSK
Nature of the assay: Trypanosoma cruzi tyrosyl tRNA synthetase (TcYRS) _High Tyrosine SOP. Further: in the data most compounds retested in dose-response had high values. The format is functional. The note with it: 30 µM.

Assay [8] has as its target T4, Tyrosyl-tRNA synthetase, putative (Trypanosoma cruzi (strain CL Brener)). Nature of the assay: Trypanosoma cruzi tyrosyl tRNA synthetase (TcYRS) SOP. The note with it: 30 µM. The format is functional.
Assay [9] addresses Chromo domain-containing protein 1 (Saccharomyces cerevisiae (strain ATCC 204508 / S288c) (Baker's yeast)) (UniProt P32657). Nature of the assay: ScCHD-1 Enzyme Inhibition Assay. Further: in the data most compounds retested in dose-response had high values. The format is functional. The note with it: 30 µM.

Chain of Protein translocase subunit SecA (Escherichia coli (strain K12)) (P10408 whole entry): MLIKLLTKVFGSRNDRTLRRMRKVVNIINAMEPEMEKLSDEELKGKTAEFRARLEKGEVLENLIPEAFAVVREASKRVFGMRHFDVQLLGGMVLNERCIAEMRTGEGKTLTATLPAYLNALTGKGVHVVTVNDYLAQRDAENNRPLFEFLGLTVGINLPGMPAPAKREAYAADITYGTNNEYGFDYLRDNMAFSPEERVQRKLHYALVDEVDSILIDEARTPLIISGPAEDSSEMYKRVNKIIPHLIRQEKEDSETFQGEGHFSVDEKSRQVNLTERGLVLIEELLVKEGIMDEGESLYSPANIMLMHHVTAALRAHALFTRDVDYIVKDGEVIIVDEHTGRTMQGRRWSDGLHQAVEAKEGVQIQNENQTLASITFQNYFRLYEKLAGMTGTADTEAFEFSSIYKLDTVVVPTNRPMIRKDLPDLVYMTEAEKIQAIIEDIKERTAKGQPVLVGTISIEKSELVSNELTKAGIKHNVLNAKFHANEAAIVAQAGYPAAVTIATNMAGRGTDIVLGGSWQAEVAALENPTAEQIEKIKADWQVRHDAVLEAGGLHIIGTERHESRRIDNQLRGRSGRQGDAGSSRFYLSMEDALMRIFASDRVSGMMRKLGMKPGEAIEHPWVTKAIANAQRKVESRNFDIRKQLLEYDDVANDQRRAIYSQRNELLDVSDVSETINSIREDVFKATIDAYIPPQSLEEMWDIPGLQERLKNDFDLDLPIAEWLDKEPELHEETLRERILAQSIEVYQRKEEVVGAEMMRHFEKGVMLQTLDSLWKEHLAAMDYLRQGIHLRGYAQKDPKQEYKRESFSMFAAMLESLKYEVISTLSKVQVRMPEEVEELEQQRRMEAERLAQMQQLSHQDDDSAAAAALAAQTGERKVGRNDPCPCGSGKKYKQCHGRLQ
Chain of Chromo domain-containing protein 1 (Saccharomyces cerevisiae (strain ATCC 204508 / S288c) (Baker's yeast)) (P32657 whole entry, the tested form may be a part): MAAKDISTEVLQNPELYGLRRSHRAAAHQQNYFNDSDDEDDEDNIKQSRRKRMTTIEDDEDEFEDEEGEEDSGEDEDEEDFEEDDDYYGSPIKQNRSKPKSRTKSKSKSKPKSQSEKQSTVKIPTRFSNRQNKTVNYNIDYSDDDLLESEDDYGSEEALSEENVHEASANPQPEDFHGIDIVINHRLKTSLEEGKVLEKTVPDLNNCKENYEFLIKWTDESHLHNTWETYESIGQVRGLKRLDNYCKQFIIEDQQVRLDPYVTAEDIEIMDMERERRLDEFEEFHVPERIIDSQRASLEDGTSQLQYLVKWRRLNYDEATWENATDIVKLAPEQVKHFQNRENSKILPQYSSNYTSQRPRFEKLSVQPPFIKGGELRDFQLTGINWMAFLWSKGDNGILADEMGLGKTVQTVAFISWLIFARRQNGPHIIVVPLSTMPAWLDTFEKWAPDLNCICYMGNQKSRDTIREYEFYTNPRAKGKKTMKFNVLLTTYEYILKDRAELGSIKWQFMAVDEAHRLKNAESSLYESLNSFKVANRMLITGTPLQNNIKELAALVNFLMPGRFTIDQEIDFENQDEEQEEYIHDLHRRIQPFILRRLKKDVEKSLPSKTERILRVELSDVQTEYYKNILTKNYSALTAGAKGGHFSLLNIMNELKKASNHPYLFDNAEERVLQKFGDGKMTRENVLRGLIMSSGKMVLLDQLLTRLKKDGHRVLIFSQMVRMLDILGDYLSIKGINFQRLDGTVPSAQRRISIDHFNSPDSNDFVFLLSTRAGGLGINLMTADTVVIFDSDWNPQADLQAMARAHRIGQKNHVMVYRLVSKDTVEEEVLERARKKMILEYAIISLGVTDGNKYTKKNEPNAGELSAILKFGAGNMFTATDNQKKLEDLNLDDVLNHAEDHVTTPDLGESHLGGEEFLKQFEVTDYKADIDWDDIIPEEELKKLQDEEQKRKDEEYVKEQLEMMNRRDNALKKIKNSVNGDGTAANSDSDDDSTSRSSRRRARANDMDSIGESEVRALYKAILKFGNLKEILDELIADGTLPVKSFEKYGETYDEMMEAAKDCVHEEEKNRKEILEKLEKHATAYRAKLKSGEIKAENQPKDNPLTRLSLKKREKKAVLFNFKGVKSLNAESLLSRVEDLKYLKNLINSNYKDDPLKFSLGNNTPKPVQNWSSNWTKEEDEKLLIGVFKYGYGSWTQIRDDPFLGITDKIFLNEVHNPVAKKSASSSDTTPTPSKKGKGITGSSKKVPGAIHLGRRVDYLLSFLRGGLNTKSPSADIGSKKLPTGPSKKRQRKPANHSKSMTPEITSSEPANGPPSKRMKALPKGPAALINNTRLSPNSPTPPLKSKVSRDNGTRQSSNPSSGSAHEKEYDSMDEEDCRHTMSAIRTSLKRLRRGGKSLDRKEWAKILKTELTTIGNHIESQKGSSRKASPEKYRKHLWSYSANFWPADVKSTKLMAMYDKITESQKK
Chain of Sialic acid-binding Ig-like lectin 9 (Homo sapiens) (Q9Y336 whole entry): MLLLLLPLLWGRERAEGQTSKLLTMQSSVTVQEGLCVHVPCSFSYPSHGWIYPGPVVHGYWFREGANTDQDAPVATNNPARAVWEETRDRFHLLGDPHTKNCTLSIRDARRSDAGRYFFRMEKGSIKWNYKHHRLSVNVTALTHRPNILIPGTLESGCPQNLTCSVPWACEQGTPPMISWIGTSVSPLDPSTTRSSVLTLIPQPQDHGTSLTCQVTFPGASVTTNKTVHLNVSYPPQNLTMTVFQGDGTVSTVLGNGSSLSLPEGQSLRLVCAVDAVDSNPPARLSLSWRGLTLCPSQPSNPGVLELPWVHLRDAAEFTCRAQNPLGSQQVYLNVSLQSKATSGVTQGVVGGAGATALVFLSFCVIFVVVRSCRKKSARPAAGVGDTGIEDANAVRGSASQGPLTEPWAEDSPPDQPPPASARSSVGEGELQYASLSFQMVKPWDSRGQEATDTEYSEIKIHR

For the compound `Cn1cc(CN2CCCC3(CCN(c4nncs4)C3)C2)cn1` (stereo not given), the Percent Effect was -9.67% in assay [1]; 2.7% in assay [2]; 2.26% in assay [3]; -4.09% in assay [4]; -2.83% in the assay with Trypanosoma cruzi; -1.24% in [5]. Also, the Percent Effect in assay [6] was 1.97%; in the assay filed under Homo sapiens, -4.18%; in [7], 1.07%; in assay [8], 6.17%; in assay [9], -0.679%.

As to `CN(C)C(=O)CNC(=O)CCn1ncc2c(Cl)cccc21`, the Percent Effect was -5.52% in [1]; 4% in assay [2]; 2.92% in assay [3]; 1.65% in assay [4]; 3.73% in the assay on Trypanosoma cruzi; -7.57% in [5]. In addition, the Percent Effect in [6] is 14.1%; in the assay filed under Homo sapiens, 16.1%; in assay [7], 2.12%; in assay [8], 7.69%; in assay [9], -12.3%.

`Cc1cnn(CCNCc2ccccc2OCc2cccnc2)c1`: the Percent Effect was -4.98% in [1]; -3.8% in assay [2]; 2.64% in assay [3]; 6.26% in assay [4]; -1.95% in the assay on Trypanosoma cruzi; 1.5% in [5]. Further, the Percent Effect is 17% in [6]; 5.87% in the assay listed under Homo sapiens; 5.21% in assay [7]; 5.06% in [8]; -13% in assay [9].

On to `Cc1noc(CN2Cc3ccccc3CC2c2nnc(C)o2)n1` (stereo not given), for which the Percent Effect in [1] was -3.16%; in assay [2], 5.2%; in assay [3], 6.26%; in assay [4], 12.5%; in the assay on Trypanosoma cruzi, 3.23%; in assay [5] it was 1.9%. For the same compound, the Percent Effect came to 5.58% in assay [6]; 8.44% in the assay listed under Homo sapiens; 2.86% in [7]; 7.06% in assay [8]; 3.28% in assay [9].

`COCCN1CCC2(CCN(Cc3nccs3)CC2)C1=O`: the Percent Effect was -1.23% in assay [1]; -2.67% in assay [2]; -1.24% in assay [3]; 5.18% in assay [4]; -5.79% in the assay with Trypanosoma cruzi; -11.7% in assay [5]. The Percent Effect in assay [6] is 2.91%; in the assay filed under Homo sapiens, -7.71%; in [7], 6.25%; in assay [8], 2.5%; in [9] it was 0.122%.

Regarding `CCNC(=O)Nc1ccc2c(ccn2CC(=O)N(CC)CC)c1`, the Percent Effect is -2.78% in [1]; 18.4% in assay [2]; -2.69% in assay [3]; 1.44% in assay [4]; -0.188% in the assay on Trypanosoma cruzi; -4.6% in [5]. Moreover, the Percent Effect in [6] is 12.5%; in the assay filed under Homo sapiens, 19.9%; in assay [7] it was 9.31%; in [8] it was 17.1%; in [9] it was -6.24%.

As to `O=C(c1n[nH]c(=O)c2ccccc12)N1CCCCC1c1ccn[nH]1` (stereo not given), the Percent Effect in [1] is -1.96%; in assay [2], 1.35%; in assay [3] it was 14.9%; in [4], -7.74%; in the assay with Trypanosoma cruzi, -5.53%; in [5] it was -8.12%. Moreover, the Percent Effect is 1.72% in [6]; 0.863% in the assay listed under Homo sapiens; 4.3% in assay [7]; 6.49% in assay [8]; -5.69% in [9].

Take `c1csc(-c2nc(CN3CCCC3Cn3cncn3)co2)c1` (stereo not given): the Percent Effect in assay [1] is -2.28%; in assay [2] it was -5.48%; in assay [3], -7.9%; in [4], 1.3%; in the assay on Trypanosoma cruzi, 6.86%; in assay [5], -3.18%. The Percent Effect in assay [6] was 5.68%; in the assay listed under Homo sapiens it was -9.88%; in [7], 2.15%; in [8], 5%; in assay [9], -3.71%.

On to `CCS(=O)(=O)N1C[C@H]2C[C@H](C(=O)N(C)C)[C@@H](C1)O2`, for which the Percent Effect is -1.35% in assay [1]; 8% in assay [2]; 9.37% in assay [3]; 0.653% in [4]; -5.51% in the assay with Trypanosoma cruzi; 3.03% in assay [5]. Moreover, the Percent Effect in assay [6] was 5.55%; in the assay listed under Homo sapiens, 5.25%; in assay [7], 4.25%; in assay [8], 6.41%; in [9], -3.75%.

Regarding `COCCN1CC[C@H](O)[C@@H]1Cc1ccccc1`, the Percent Effect was -2.09% in assay [1]; 12% in [2]; -0.98% in [3]; 0.93% in assay [4]; 0.786% with Trypanosoma cruzi; 6.87% in [5]. For the same compound, the Percent Effect in assay [6] was 20%; in the assay filed under Homo sapiens, 22.1%; in [7], 5.29%; in assay [8], 7.69%; in assay [9] it was -4.88%.
